Experimental data as given in PubChem BioAssay AID449764 (Southern Research Specialized Biocontainment Screening …, 2010).
The campaign covered roughly 2,300 compounds. About 1,700 (74%) were called active. How the calls were made is not given here. So high a share suggests a set chosen from earlier hits. Some of the results follow. Entries with a potency or affinity are not part of this list.

Assay: Confirmatory growth inhibition assay, Mycobacterium tuberculosis H37Rv, absence of glycerol (AID 449764);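 further: growth read after 7 days of incubation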
Conditions: no glycerol; series mostly up to 100 µM
With `Cc1nc2cc(C(F)(F)F)ccc2n1C1CCN(Cc2nnnn2Cc2ccc3c(c2)OCO3)CC1` the outcome was “inactive”.
With `Cc1ccc(NC2Sc3ccccc3NC2=O)cc1Cl` (centres undefined) the outcome was “inactive”.
With `Cc1nc2sccn2c1-c1nc(-c2cc3ccccc3o2)cs1` the outcome was “inactive”.
In the case of `Cc1ccc(-c2nnc(NCc3nc4ccccc4[nH]3)c3ccccc23)cc1S(=O)(=O)N1CCCCC1`, the outcome is reported as “inactive”.
For `Cn1ccnc1C(O)c1cc(C(C)(C)C)c(O)c(C(C)(C)C)c1` (centres undefined), the outcome was “inactive”.
With `COc1ccc(NC(=O)c2oc3ccc(S(=O)(=O)N4CCOCC4)cc3c2C)cc1` the outcome was “inactive”.
For `O=C(N/N=C/c1c(F)c(F)c(F)c(F)c1F)c1cccc(S(=O)(=O)N2CCOCC2)c1`, the outcome was “inactive”.
For `CC(C)(C)c1ccc(C2C3=C(CCCC3=O)NC3=C2C(=O)c2ccccc23)cc1` (centres undefined), the outcome was “inactive”.
In the case of `CC(C(=O)NC(=O)NC1CCCCC1)N(C)CC(=O)Nc1ccc(F)c(F)c1F` (centres undefined), the outcome is reported as “inactive”.
In the case of `Cc1ccccc1C(=O)Nc1ccc(-c2nc3ccc(C(=O)c4ccccc4)cc3[nH]2)cc1`, the outcome is reported as “inactive”.
With `ClC1=C(Cl)C(Cl)=C(Cl)C1=C/C=C/c1ccccc1` the outcome was “inactive”.
With `CC(C)c1ccc2[nH]c(O)c(N=NC(=O)c3ccc(CSc4nncn4C)cc3)c2c1` the outcome was “inactive”.
With `CCOc1ccc(NC(=O)CSc2cn[nH]n2)cc1` the outcome was “inactive”.
For `COC(=O)c1ccc(CSc2nc3cc(Cl)ccc3o2)cc1`, the outcome was “inactive”.
With `CCOC(=O)c1ccc(N=C2SC(C(=O)Nc3ccc(C(=O)O)cc3)CC(=O)N2Cc2cccs2)cc1` (centres undefined) the outcome was “inactive”.
For `CCC(C)Nc1nc2c(C)cccn2c(=O)c1C=Nc1ccc(OC)cc1` (centres undefined), the outcome was “inactive”.
With `COc1ccc(NC2(c3ccc(Cl)cc3)C(=O)c3ccccc3C2=O)cc1` the outcome was “inactive”.
With `COc1ccc(C(=O)NNc2ccccc2)cc1OC` the outcome was “inactive”.
For `CC(C)C(=O)Nc1cccc(-c2nc3ccccc3c(=O)o2)c1`, the outcome was “inactive”.
In the case of `Cn1c(=O)c2cc(NCc3ccccc3)nnc2n(C)c1=O`, the outcome is reported as “inactive”.
For `Cc1ccc(C(=O)N2N=C(CC(C)C)CC2(O)C(F)(F)F)o1` (centres undefined), the outcome was “inactive”.
In the case of `CCOc1ccc(C2=Nc3ccc(Br)cc3C(c3ccc(N4CCOCC4)cc3)=NN2)cc1`, the outcome is reported as “inactive”.
In the case of `CCOc1ccc(N2CCc3c(C)nc(SC)nc32)cc1`, the outcome is reported as “inactive”.
For `Cc1nc(Nc2ccc(Cl)c(Cl)c2)sc1C(=O)Nc1ccccc1`, the outcome was “inactive”.
For `Cc1ccc(NC(=O)c2ccc(CSc3nnc(C)s3)cc2)c(C)c1`, the outcome was “inactive”.
In the case of `CCCCN(CC)c1nc(N)c2c(N)nc(OCC)cc2c1C#N`, the outcome is reported as “inactive”.
With `CC(C)C[C@H]1C(=O)N2CCC[C@H]2[C@]2(O)O[C@](NC(=O)C3C=C4c5cccc6[nH]c(Br)c(c56)C[C@H]4N(C)C3)(C(C)C)C(=O)N12` (some centres undefined) the outcome was “inactive”.
With `O=C1N/C(=N\N=C\c2ccccn2)SC1Cc1cccc(SC(F)F)c1` (centres undefined) the outcome was “inactive”.
In the case of `CCc1ccc(CCOc2ccc(CC3SC(=O)NC3=O)cc2)nc1` (centres undefined), the outcome is reported as “inactive”.
In the case of `FC(F)(F)c1ccc(N2CCOCC2)c(Nc2nc3ccccc3n3cnnc23)c1`, the outcome is reported as “inactive”.
In the case of `CSc1cc(-c2ccncc2)nc(-c2ccc(Cl)cc2)c1`, the outcome is reported as “inactive”.
In the case of `CCCCN(CCCC)c1nc(-c2ccncc2)nc2ccccc12`, the outcome is reported as “inactive”.
In the case of `O/N=C/c1ccc2ccccc2c1`, the outcome is reported as “inactive”.
With `Cc1ccc2c(c1)C(c1ccc(N3CCOCC3)cc1)=NNC(c1cccs1)=N2` the outcome was “inactive”.
In the case of `CCc1ccc(/C=C/C(=O)c2cc(Br)ccc(=O)c2O)cc1`, the outcome is reported as “inactive”.
For `Cc1ccccc1-n1c(O)c(C=Nc2ccc3c(c2)OCO3)c(=O)[nH]c1=O`, the outcome was “inactive”.
In the case of `C=CCc1c(C)nc2ccc(C(=O)OCC)cc2c1Cl`, the outcome is reported as “inactive”.
With `CCn1c(SCC(=O)Nc2ccc3c(c2)oc2ccccc23)nnc1-c1ccc(N)cc1` the outcome was “inactive”.
With `O=S(=O)(c1ccc(Oc2ccc3oc4ccccc4c3c2)nc1)N1CCCC1` the outcome was “inactive”.
For `COc1ccc(-c2cc(O)cc(O)c2)cc1`, the outcome was “inactive”.
In the case of `CCCCOC1CC(c2ccc(OCc3ccc(OC)cc3)c(OC)c2)N(C)O1` (centres undefined), the outcome is reported as “inactive”.
For `CCCCCCOc1ccc(/C=C/C(=O)N2CCOCC2)cc1OC`, the outcome was “inactive”.
With `O=[N+]([O-])/C=C/c1cn(Cc2ccccc2)c2ccccc12` the outcome was “inactive”.
In the case of `Oc1ccc(/C=N/n2c3ccccc3c3ccccc32)cc1`, the outcome is reported as “inactive”.
In the case of `Fc1cc(F)cc(Nc2nc(Cl)nc(NC3CCCC3)n2)c1`, the outcome is reported as “inactive”.
In the case of `Cc1ccc(Nc2nc(N)c([N+](=O)[O-])c(N3CCCC(C)C3)n2)cc1C` (centres undefined), the outcome is reported as “inactive”.
With `COc1ccc(NC(=O)ON=C2c3ccccc3-c3ccccc32)cc1` the outcome was “inactive”.
For `COc1ccc(N/C(=C2\CCCC2=O)C2CCCCC2)cc1`, the outcome was “inactive”.
With `CC(C)(C)c1ccc(-c2nc3[nH]c(=O)cc(NC(=O)c4ccco4)n3n2)cc1` the outcome was “inactive”.
In the case of `Cc1ccccc1C(=O)Nc1ccccc1C(=O)NCC(C)C`, the outcome is reported as “inactive”.
With `O=C1NCCC/C1=N\Nc1ccc(Br)cc1` the outcome was “inactive”.
For `CN1CCN(/N=C/c2c3ccccc3c(Cl)c3ccccc23)CC1`, the outcome was “inactive”.
With `COc1ccccc1N1CCN(c2ccc(-c3ccccc3)nn2)CC1` the outcome was “inactive”.
In the case of `COc1cc(C)ccc1OCCOc1c(C)cc(Cl)cc1Cl`, the outcome is reported as “inactive”.
With `O=c1oc(-c2ccccc2[N+](=O)[O-])nc2ccccc12` the outcome was “inactive”.
In the case of `Cc1noc2ncnc(Sc3ccc(Cl)cc3)c12`, the outcome is reported as “inactive”.
With `O/N=C/c1cn(-c2ccc(Cl)cc2)nn1` the outcome was “inactive”.
With `Cc1ccc(Cl)cc1NC(=O)CN1CCN(S(=O)(=O)N2CCOCC2)CC1` the outcome was “inactive”.
With `CN1CCN(c2ccc(C(=O)c3cn(-c4ccc(F)c(Cl)c4)nn3)cc2)CC1` the outcome was “inactive”.
For `Cc1ccc2[nH]c3c(c2c1)CN(C(=O)CN1CCN(c2ccccn2)CC1)CC3`, the outcome was “inactive”.
With `CCCCNC(=O)Nc1nnc(-c2ccc(OCC)cc2)o1` the outcome was “inactive”.
With `COc1cc(CNC(=O)CCCCCCC(C)C)ccc1O` the outcome was “inactive”.
In the case of `CN(C)C=Nc1ccc2nn(-c3ccccc3)nc2c1`, the outcome is reported as “inactive”.
For `O=C(Nc1ccc(Cl)cc1)N(Cc1nc2ccccc2c(=O)[nH]1)Cc1cccs1`, the outcome was “inactive”.
In the case of `CCOc1ccc(N/C(C)=C/C(=O)c2ccc3c(c2)OCCO3)cc1`, the outcome is reported as “inactive”.
In the case of `Cc1[nH]nc(SCC(=O)NCc2ccccc2)c1[N+](=O)[O-]`, the outcome is reported as “inactive”.
In the case of `CCC(C)n1c(NC(=O)c2ccccc2)c(C#N)c2nc3ccccc3nc21` (centres undefined), the outcome is reported as “inactive”.
With `COc1ccc(-c2oc3ccc(-c4ccc(OC)nc4)cc3c2C#CC2(O)CCCCC2)cc1` the outcome was “inactive”.
In the case of `Cc1cc(=O)oc2cc(OC(=O)C3CCN(C(=O)c4ccc(F)cc4)CC3)ccc12`, the outcome is reported as “inactive”.
